Data published in PubChem BioAssay (Tox21).
Results filed as inconclusive are left out. The source made the active and inactive calls. Unless noted, calls come from the whole dose curve; as a rule, active = well fitted curve in the direction sought with a large enough effect in the repeat runs; inconclusive = weak or mixed curves; inactive = no such curve, though single readings can be large; an effect the other way counts as inactive or inconclusive.

Key:
[1] = qHTS assay to identify small molecule antagonists of the androgen receptor (AR) signaling pathway using the MDA cell line in the presence of 0.5 nM R1881 - cell viability counter screen (AID 1259242); note: nearly all actives have a fitted effect of over 45% in size
Summary of the method: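 Cells seeded at 3,000/well and allowed 5 hr at 37C, 0% CO2 before compound transfer and R1881 (0.5 nM final) addition; 16 hr later, live-cell protease fluorescence indicated cytotoxicity.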

[2] = biological target: Estrogen receptor (Homo sapiens) (UniProt P03372); assay: qHTS assay to identify small molecule antagonists of the estrogen receptor alpha (ER-alpha) signaling pathway using the BG1 cell line in the presence of 0.1 nM 17-beta-estradiol (AID 1259244); note: nearly all actives have a fitted effect of over 50% in size; note: potency is the fitted concentration of half-maximal effect
Chain of Estrogen receptor (Homo sapiens) (P03372 whole entry, looked up): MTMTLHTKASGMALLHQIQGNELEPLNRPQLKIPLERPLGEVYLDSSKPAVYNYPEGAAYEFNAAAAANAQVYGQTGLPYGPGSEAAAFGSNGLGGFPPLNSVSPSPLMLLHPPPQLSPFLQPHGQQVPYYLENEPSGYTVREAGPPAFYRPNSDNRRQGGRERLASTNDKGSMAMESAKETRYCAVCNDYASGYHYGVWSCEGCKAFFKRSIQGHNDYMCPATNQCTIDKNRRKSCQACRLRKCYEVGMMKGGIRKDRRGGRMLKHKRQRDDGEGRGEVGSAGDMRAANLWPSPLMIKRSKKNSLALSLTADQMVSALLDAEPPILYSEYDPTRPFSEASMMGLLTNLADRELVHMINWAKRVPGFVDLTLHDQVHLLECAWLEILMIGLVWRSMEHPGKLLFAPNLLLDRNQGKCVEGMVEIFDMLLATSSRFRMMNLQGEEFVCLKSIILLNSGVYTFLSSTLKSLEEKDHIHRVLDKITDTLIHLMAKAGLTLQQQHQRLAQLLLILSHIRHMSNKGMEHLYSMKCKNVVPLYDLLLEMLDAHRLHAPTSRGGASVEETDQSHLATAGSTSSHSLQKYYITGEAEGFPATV
Summary of the method: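 Luciferase signal from VM7Luc4E2 ERE-reporter cells, co-dosed with test compound and 0.1 nM final 17beta-estradiol for 22 h, read with ONE-Glo.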

[3] = qHTS assay to identify small molecule phospholipidosis (PLD) inducers (AID 1259344; active = well fitted curve in the direction sought with a large enough effect; an effect the other way counts as inactive or inconclusive)
Summary of the method: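 Phospholipid accumulation was scored by imaging: fixed, Hoechst-counterstained HepG2 cells stained with LipidTOX Red after 24 h compound exposure at 37 C. Read-outs were pit count and pit intensity per well or per cell, with amiodarone and DMSO controls.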

[4] = qHTS assay to identify small molecule HDAC inhibitors (AID 1259364);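 note: wild-type HCT-116 cells with endogenous class I/II HDAC activity; top concentration of the series differs between compounds; nearly all actives have a fitted effect of over 45% in size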
Summary of the method: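 HCT-116 wt cells, 1,500/well, overnight attach. Compounds (DMSO) 2 h, 37 °C. HDAC-Glo I/II, 30 min RT. Luminescence.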

[5] = qHTS assay to identify small molecule HDAC inhibitors - cell viability counter screen (AID 1259365); note: series mostly up to about 92 µM; nearly all actives have a fitted effect of over 50% in size
Summary of the method: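 To flag cytotoxic hits, 1,500 wild-type HCT-116 cells per well, plated the day before, receive test compounds for 2hr at 37 C before CellTiter-Glo reagent and a luminescence read.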

[6] = qHTS assay to identify small molecule agonists of the sonic hedgehog signaling (Shh) pathway - cell viability counter screen (AID 1259366); note: nearly all actives have a fitted effect of over 50% in size; note: potency is the fitted concentration of half-maximal effect
Summary of the method: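 Fluorescence from CellTiter-Fluor reports live cells in this counter screen. NIH/3T3-derived Gli1-Luc reporter cells receive test compounds for 24hr at 37C; reagent goes in at 23hr.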

[7] = qHTS assay to identify small molecule antagonists of the sonic hedgehog signaling (Shh) pathway - cell viability counter screen (AID 1259367); note: nearly all actives have a fitted effect of over 55% in size; note: potency is the fitted concentration of half-maximal effect
Summary of the method: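 Viability was read by CellTiter-Fluor fluorescence in the same wells, reagent added 23 hr into compound treatment and incubated 1 hr at 37C. The 3T3 Gli1-Luc reporter cells (2,000/well) received conditioned medium after compound and ran 24 hr.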

[8] = qHTS assay to identify small molecule agonists of the sonic hedgehog signaling (Shh) pathway (AID 1259368; calls by dose curve;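 note: NIH/3T3-derived 3T3Gli1-Luc cells carrying a stable Gli1-driven firefly luciferase reporter; series mostly up to about 92 µM; nearly all actives have a fitted effect of over 15% in size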)
Summary of the method: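 Following a 24 hr incubation with DMSO-dissolved compounds at 37 C, 5% CO2, Gli1-Luc NIH/3T3-derived cells received luciferase reagent for 30 min at room temperature prior to luminescence measurement.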

[9] = qHTS assay to identify small molecule antagonists of the sonic hedgehog signaling (Shh) pathway (AID 1259369; calls by dose curve; note: nearly all actives have a fitted effect of over 45% in size; note: potency is the fitted concentration of half-maximal effect)
Summary of the method: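 Read-out is luminescence from a firefly luciferase gene controlled by the Gli1 response element, in 3T3Gli1-Luc cells pre-incubated 4hr then exposed to compounds and conditioned medium for 24hr.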

[10] = qHTS assay to identify small molecule agonists of the estrogen receptor beta (ER-beta) signaling pathway - cell viability counter screen (AID 1259380); note: nearly all actives have a fitted effect of over 30% in size; note: potency is the fitted concentration of half-maximal effect
Summary of the method: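 Compounds dissolved in DMSO were pin-transferred onto ER-beta-UAS-bla HEK293T cells that had settled 6 hr, and exposure ran 16 hr at 37C. Following the reporter read, CellTiter-Glo luminescence after 30 min at room temperature indicated cytotoxicity.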

[11] = qHTS assay to identify small molecule antagonists of the estrogen receptor beta (ER-beta) signaling pathway - cell viability counter screen (AID 1259382);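 note: HEK293T cells carrying ER-beta-UAS-bla reporter stimulated with estradiol; series mostly up to about 92 µM; nearly all actives have a fitted effect of over 55% in size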
Summary of the method: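 CellTiter-Glo ATP luminescence measured after the LiveBLAzer read in the same wells; ER-beta-UAS-bla HEK293T cells, 16 hr compound treatment with 1nM 17-beta-estradiol agonist at 37C, 5% CO2.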

[12] = qHTS assay to identify small molecule agonists or antagonists of the thyroid stimulating hormone receptor (TSHR) signaling pathway - wild type cell line counter screen (AID 1259384; calls by dose curve)
Summary of the method: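 Counter screen in untransfected Hek293: compounds (15-point titration, triplicate) plus phosphodiesterase inhibitor Ro20-1724 added after 18 h plating; 30 min RT. Intracellular cAMP via competitive d2/cryptate immunoassay, 1 h incubation.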

[13] = biological target: Thyrotropin receptor (Homo sapiens) (UniProt P16473); assay: qHTS assay to identify small molecule antagonists of the thyroid stimulating hormone receptor (TSHR) signaling pathway (AID 1259385; calls by dose curve; note: nearly all actives have a fitted effect of over 20% in size)
Chain of Thyrotropin receptor (Homo sapiens) (P16473 whole entry, looked up): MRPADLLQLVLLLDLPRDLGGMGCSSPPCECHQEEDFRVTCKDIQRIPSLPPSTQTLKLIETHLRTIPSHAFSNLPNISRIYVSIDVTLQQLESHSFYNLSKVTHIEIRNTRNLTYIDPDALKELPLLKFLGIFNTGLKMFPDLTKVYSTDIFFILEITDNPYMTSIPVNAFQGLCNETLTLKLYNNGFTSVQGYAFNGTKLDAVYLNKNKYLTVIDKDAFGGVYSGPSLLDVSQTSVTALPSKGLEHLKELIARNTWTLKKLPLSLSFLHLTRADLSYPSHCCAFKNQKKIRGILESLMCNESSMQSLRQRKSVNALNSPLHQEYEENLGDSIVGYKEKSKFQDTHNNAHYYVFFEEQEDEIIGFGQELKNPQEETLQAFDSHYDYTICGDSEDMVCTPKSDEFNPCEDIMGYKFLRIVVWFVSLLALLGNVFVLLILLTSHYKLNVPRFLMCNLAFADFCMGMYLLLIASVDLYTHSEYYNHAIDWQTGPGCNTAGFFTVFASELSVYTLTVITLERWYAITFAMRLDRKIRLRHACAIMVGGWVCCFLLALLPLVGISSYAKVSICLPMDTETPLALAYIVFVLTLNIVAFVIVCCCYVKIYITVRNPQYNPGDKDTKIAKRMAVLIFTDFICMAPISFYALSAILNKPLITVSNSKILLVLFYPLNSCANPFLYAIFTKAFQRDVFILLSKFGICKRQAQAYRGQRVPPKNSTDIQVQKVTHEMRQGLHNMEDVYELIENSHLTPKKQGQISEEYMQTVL
Summary of the method: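 Antagonist mode: compound-treated TSHR-expressing HEK293 cells were stimulated with 1.5 ng/mL TSH (final) in presence of Ro20-1724 for 30 min at RT. HTRF cAMP detection after 1 h; each compound tested at 15 concentrations, triplicate.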

[14] = biological target: Estrogen receptor beta (Homo sapiens) (UniProt Q92731); assay: qHTS assay to identify small molecule agonists of the estrogen receptor beta (ER-beta) signaling pathway (AID 1259377; active = well fitted activation curve with a large enough effect in the signal ratio in the repeat runs, not every such curve was filed as active; the % refers to the signal ratio)
Chain of Estrogen receptor beta (Homo sapiens) (Q92731 whole entry, looked up): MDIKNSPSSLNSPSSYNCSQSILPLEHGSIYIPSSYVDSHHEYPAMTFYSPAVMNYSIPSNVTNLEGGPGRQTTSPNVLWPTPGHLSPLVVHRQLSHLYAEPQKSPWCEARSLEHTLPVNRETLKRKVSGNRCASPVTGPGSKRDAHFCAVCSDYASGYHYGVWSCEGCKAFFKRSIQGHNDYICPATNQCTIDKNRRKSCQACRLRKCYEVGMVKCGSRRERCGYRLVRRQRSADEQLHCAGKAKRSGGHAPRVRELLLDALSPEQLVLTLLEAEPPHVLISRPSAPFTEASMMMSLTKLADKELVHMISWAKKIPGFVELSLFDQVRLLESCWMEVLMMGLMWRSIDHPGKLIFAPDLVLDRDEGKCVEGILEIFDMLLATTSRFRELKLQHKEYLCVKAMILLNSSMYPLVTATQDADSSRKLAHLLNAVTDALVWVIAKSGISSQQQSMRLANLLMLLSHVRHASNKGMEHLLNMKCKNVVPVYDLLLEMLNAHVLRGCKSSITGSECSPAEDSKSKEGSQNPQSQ
Summary of the method: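 Screening used GripTite ER-beta-UAS-bla cells held in 2% charcoal-stripped FBS medium. After overnight (16 hr) compound incubation at 37C, beta-lactamase activity was detected with a FRET substrate by fluorescence.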

[15] = biological target: Estrogen receptor beta (Homo sapiens) (UniProt Q92731); assay: qHTS assay to identify small molecule antagonists of the estrogen receptor beta (ER-beta) signaling pathway (AID 1259378; active = well fitted inhibition curve with a large enough effect in the signal ratio in the repeat runs, not every such curve was filed as active; the % refers to the signal ratio)
Summary of the method: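 Antagonist mode: compounds added to beta-lactamase reporter HEK293T ER-beta-UAS cells stimulated with E2 (1nM final), 16 hr at 37C. LiveBLAzer B/G FRET substrate, 2 hours room temperature, fluorescence read-out.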

[16] = qHTS assay to identify small molecule agonists of the androgen receptor (AR) signaling pathway in the presence of an antagonist - cell viability counter screen (AID 1259379);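 note: MDA-kb2 human breast cancer cells carrying an MMTV luciferase reporter; series mostly up to about 92 µM; nearly all actives have a fitted effect of over 25% in size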
Summary of the method: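 Each compound was tested at 15 concentrations on MDA-kb2 cells in the presence of 3.0uM nilutamide. Viability was measured by CellTiter-Fluor fluorescence after a 16 hr incubation at 37C in a CO2-free atmosphere.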

[17] = biological target: Estrogen receptor (Homo sapiens) (UniProt P03372); assay: qHTS assay to identify small molecule agonists of the estrogen receptor alpha (ER-alpha) signaling pathway in the presence of an antagonist (AID 1259383; calls by dose curve; note: top concentration of the series differs between compounds; nearly all actives have a fitted effect of over 15% in size)
Summary of the method: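 Luminescent ERE-luciferase reporter, VM7Luc4E2 cells (endogenous ER-alpha); 10.0nM ICI-182,780 final; 15-point compound titration; 22hr at 37C; ONE-Glo, 30min RT.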

[18] = qHTS assay to identify small molecule agonists of the estrogen receptor alpha (ER-alpha) signaling pathway in the presence of an antagonist - cell viability counter screen (AID 1259386);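 note: cells exposed to compounds for 22 h at 37 °C before the viability read; nearly all actives have a fitted effect of over 30% in size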; note: potency is the fitted concentration of half-maximal effect; for activity change, negative = cytotoxicity: series mostly up to about 92 µM
Summary of the method: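 Using estrogen-depleted VM7Luc4E2 cells, the 15-concentration compound series was applied together with 10.0nM ICI-182,780 and incubated 22hr at 37C/5% CO2. Cell viability was then scored by CellTiter-Fluor.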

[19] = biological target: Androgen receptor (Homo sapiens) (UniProt P10275); assay: qHTS assay to identify small molecule agonists of the androgen receptor (AR) signaling pathway in the presence of an antagonist (AID 1259381; calls by dose curve; note: nearly all actives have a fitted effect of over 15% in size)
Chain of Androgen receptor (Homo sapiens) (P10275 whole entry, looked up): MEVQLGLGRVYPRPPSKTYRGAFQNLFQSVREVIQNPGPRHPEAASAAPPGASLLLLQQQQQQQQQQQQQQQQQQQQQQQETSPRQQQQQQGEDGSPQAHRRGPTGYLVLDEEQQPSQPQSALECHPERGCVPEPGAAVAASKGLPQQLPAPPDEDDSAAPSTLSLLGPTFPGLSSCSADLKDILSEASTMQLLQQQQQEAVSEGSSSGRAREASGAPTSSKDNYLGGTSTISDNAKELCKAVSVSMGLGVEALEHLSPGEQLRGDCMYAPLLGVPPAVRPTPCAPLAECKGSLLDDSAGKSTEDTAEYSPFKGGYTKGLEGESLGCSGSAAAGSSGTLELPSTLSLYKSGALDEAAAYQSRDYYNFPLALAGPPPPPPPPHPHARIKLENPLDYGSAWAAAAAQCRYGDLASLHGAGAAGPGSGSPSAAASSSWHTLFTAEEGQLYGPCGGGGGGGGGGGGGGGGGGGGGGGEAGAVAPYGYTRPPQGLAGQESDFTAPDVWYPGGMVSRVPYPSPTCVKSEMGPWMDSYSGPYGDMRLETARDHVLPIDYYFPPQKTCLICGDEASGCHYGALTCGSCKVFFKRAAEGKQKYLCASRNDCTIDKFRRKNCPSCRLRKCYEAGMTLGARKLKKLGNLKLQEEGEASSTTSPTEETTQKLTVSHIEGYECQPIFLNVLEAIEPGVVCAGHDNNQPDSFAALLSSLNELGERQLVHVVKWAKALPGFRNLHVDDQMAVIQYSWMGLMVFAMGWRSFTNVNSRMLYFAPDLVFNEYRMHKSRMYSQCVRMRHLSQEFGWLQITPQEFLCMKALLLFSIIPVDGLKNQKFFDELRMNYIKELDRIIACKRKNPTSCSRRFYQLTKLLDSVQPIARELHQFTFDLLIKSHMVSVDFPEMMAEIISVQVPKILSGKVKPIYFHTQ
Summary of the method: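 Plated MDA-kb2 cells (3,000/well) were pre-incubated 5hr, given nilutamide (3.0uM final) or buffer, then dosed with compounds in DMSO at 15 concentrations. Luciferase activity was quantified by luminescence after 16hr at 37C.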
% is set by controls: 0 for no effect and ±100 for the full control effect.

C[C@H]1NCc2cc(-c3ccc4c(=O)c(C(=O)O)cn(C5CC5)c4c3OC(F)F)ccc21
inactive: viability change, negative = cytotoxic [1] -0.218% [at 19 µM] | activity change, negative = inhibition [2] -8.57% [at 19 µM] | Potency [3] | activity change, negative = inhibition [4] -0.849% [at 19 µM] | activity change, negative = cytotoxicity [5] 0.0413% [at 19 µM] | viability change, negative = cytotoxic [6] 2.18% [at 19 µM] | viability change, negative = cytotoxic [7] -2.69% [at 19 µM] | activity change [8] -0.818% [at 18.9 µM, active compounds read high] | activity change, negative = inhibition [9] 4.27% [at 19 µM] | activity change, negative = cytotoxicity [10] -4.82% [at 19 µM] | activity change, negative = cytotoxicity [11] 2.92% [at 19 µM] | cAMP activity change [12] -2.09% [at 18.9 µM] | activity change, negative = inhibition [13] 6.84% [at 19 µM]

OC1CCC(C2CCCCC2)CC1 (stereo not drawn)
inactive: Potency [1] | Potency [2] | Potency [4] | Potency [5] | Potency [6] | Potency [7] | Potency [8] | Potency [9] | Potency [14] | Potency [15] | Potency [16] | Potency [10] | Potency [11] | Potency [17] | outcome [12] | Potency [13] | Potency [18]

CCCCCCCCCCC[C@@H](C[C@@H]1OC(=O)[C@H]1CCCCCC)OC(=O)[C@H](CC(C)C)NC=O
inactive: Potency [1] | Potency [2] | Potency [3] | Potency [4] | Potency [5] | Potency [6] | Potency [7] | Potency [8] | Potency [10] | Potency [11] | Potency [17] | outcome [12] | Potency [13]

CC(CCc1ccccc1)NCC(O)c1ccc(O)c(C(N)=O)c1 (stereo not drawn)
inactive: Potency [1] | Potency [2] | Potency [3] | Potency [4] | Potency [5] | Potency [14] | Potency [15] | Potency [16]
active: Potency [6] 19.3 µM | Potency [7] 17.2 µM | Potency [9] 30.6 µM | Potency [18] 27.3 µM

Cc1c(C)c2c(c(C)c1OC(=O)c1cccnc1)CC[C@@](C)(CCC[C@H](C)CCC[C@H](C)CCCC(C)C)O2
inactive: Potency [1] | Potency [2] | Potency [3] | Potency [4] | Potency [5] | Potency [6] | Potency [7] | Potency [8] | Potency [9] | Potency [16] | Potency [10] | Potency [11] | Potency [17] | outcome [12] | Potency [13] | Potency [18]

COC(C)=O
inactive: Potency [1] | Potency [2] | Potency [3] | Potency [4] | Potency [5] | Potency [6] | Potency [7] | Potency [8] | Potency [14] | Potency [15] | Potency [16] | Potency [11] | Potency [17] | Potency [18]

Cc1cccc(C(=O)O)c1O
inactive: Potency [1] | Potency [2] | Potency [3] | Potency [4] | Potency [5] | Potency [6] | Potency [7] | Potency [8] | Potency [9] | Potency [16] | Potency [10] | Potency [11] | Potency [17] | outcome [12] | Potency [13] | Potency [18]

O=C1CCc2cc(OCCCCc3nnnn3C3CCCCC3)ccc2N1
inactive: Potency [1] | Potency [3] | Potency [4] | Potency [5] | Potency [6] | Potency [7] | Potency [8] | Potency [14] | Potency [16] | Potency [10] | Potency [11] | Potency [17] | outcome [12] | Potency [13]
active: Potency [2] 21.1 µM | Potency [9] 10.6 µM

CN1CCCCC1CCN1c2ccccc2Sc2ccc(S(C)=O)cc21 (stereo not drawn)
active: Potency [9] 2.66 µM
inactive: Potency [1] | Potency [2] | Potency [3] | Potency [4] | Potency [5] | Potency [8] | Potency [14] | Potency [17] | outcome [12] | Potency [18]

Cc1cc(C(C)(C)C)cc(C)c1CC1=NCCN1
inactive: Potency [1] | Potency [2] | Potency [3] | Potency [4] | Potency [5] | Potency [6] | Potency [7] | Potency [8] | Potency [9] | Potency [16] | Potency [11] | Potency [17] | outcome [12] | Potency [13] | Potency [18]

CCCCC/C=C\C/C=C\CCCCCCCC(=O)O
active: Potency [10] 43.3 µM
inactive: Potency [1] | Potency [2] | Potency [3] | Potency [4] | Potency [5] | Potency [6] | Potency [7] | Potency [8] | Potency [16] | outcome [12] | Potency [13] | Potency [18]

O=C(O)Cc1ccc2c(c1)C(=O)c1ccccc1CO2
inactive: Potency [1] | Potency [2] | Potency [4] | Potency [5] | Potency [6] | Potency [7] | Potency [8] | Potency [9] | Potency [14] | Potency [15] | Potency [16] | Potency [10] | Potency [11] | outcome [12] | Potency [13]

CC(C)Cn1cnc2c(N)nc3ccccc3c21
inactive: viability change, negative = cytotoxic [1] -4.33% [at 19 µM] | activity change, negative = inhibition [2] -22.8% [at 19 µM] | Potency [3] | activity change, negative = inhibition [4] -5.48% [at 19 µM] | activity change, negative = cytotoxicity [5] 0.199% [at 19 µM] | viability change, negative = cytotoxic [6] 8.98% [at 19 µM] | viability change, negative = cytotoxic [7] 4.21% [at 19 µM] | activation [14] 4.64% [at 19 µM] | activity, negative = inhibition [15] 5.3% [at 19 µM] | activity change, negative = cytotoxicity [16] -7.59% [at 19 µM] | activity change, negative = cytotoxicity [10] 0.961% [at 19 µM] | activation [19] -5.94% [at 19 µM] | activity change, negative = cytotoxicity [11] -2.67% [at 19 µM] | activation [17] -0.124% [at 19 µM] | cAMP activity change [12] -0.409% [at 18.9 µM] | activity change, negative = inhibition [13] 2.37% [at 19 µM] | activity change, negative = cytotoxicity [18] -6.27% [at 19 µM]
